Source: PubChem BioAssay (NCATS)
Values joined by “and” are separate entries in the source; they are usually repeats but may differ in a detail not shown here. Equal values may be shown once. Records with an inconclusive call do not appear. Active and inactive are the calls of the source. Calls come from the whole dose curve; as a rule, active = well fitted curve in the direction sought with a large enough effect; inconclusive = small, poorly fitted or top-dose-only effect, or another doubt; inactive = no such curve, though single readings can be large; an effect the other way counts as inactive or inconclusive.

Assays:
[1] = molecular target: Cellular tumor antigen p53 (Homo sapiens) (UniProt P04637); experiment: Primary qHTS for small molecule compounds that upregulate eGFP-tagged delta133p53alpha (in N-terminal) cells. (AID 2060322); details: NCI-H358 eGFP-delta133p53alpha fluorescence, 24 h; activation: hits give high values; note: nearly all actives have a fitted effect of over 75% in size; note: potency is the fitted concentration of half-maximal effect;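 for activation: cells pre-induced with doxycycline then dosed without doxycycline; series mostly up to about 56 µM; 0% = DMSO vehicle and 100% = reference activator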
Chain of Cellular tumor antigen p53 (Homo sapiens) (P04637 whole entry, looked up): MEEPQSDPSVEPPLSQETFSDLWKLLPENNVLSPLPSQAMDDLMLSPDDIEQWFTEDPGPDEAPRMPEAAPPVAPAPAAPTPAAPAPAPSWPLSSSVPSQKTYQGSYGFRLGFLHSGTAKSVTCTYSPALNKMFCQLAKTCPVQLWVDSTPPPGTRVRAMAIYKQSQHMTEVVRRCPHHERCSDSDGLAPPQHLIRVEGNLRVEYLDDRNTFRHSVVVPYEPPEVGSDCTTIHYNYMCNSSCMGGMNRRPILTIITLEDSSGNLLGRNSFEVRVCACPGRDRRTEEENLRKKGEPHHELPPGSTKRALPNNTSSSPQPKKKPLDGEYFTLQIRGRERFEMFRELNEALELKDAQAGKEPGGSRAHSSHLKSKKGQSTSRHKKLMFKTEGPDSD
Summary of the method: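 NCI-H358 cells pre-induced 24 h with 10 ng/ml doxycycline for eGFP-delta133p53alpha, plated dox-free and exposed 24 h at 37C to titrated compounds. Fixed, Hoechst-stained; gated GFP peak intensity by laser scanning cytometry, normalized to DMSO (0%) and 57.5 uM 5-azacytidine (100%).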

[2] = molecular target: Aldehyde dehydrogenase, mitochondrial (Homo sapiens) (UniProt P05091); experiment: qHTS for Inhibitors of the Aldehyde Dehydrogenase Family (ALDH2) Primary screen (AID 2061308);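 note: plate controls were vehicle for no effect and reference inhibitor for full effect; nearly all actives have a fitted effect of over 55% in size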
[3] = molecular target: Retinaldehyde dehydrogenase 3 (Homo sapiens) (UniProt P47895); experiment: qHTS for Inhibitors of the Aldehyde Dehydrogenase Family (ALDH1A3) Validation screen (AID 2061312); note: % is set by controls: 0 for no effect and ±100 for the full control effect; nearly all actives have a fitted effect of over 45% in size
[4] = molecular target: Retinaldehyde dehydrogenase 3 (Homo sapiens) (UniProt P47895); experiment: qHTS for Inhibitors of the Aldehyde Dehydrogenase Family (ALDH1A3) Primary screen (AID 2061315);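 note: plate controls were DMSO vehicle for no effect and reference inhibitor for full effect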
[5] = BET inhibitor-based combinations targeting novel dependencies in MECOM-rearranged (r) AML: SET-2 cell line (AID 2202231); details: SET-2 AML cells viability, CellTiter-Glo luminescence, 48 h; viability: hits give low values, concentration not given here; note: nearly all actives have a fitted effect of over 35% in size; note: potency is the fitted concentration of half-maximal effect;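 for viability: plate controls were DMSO treated cells for no effect and wells without cells for full effect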
Summary of the method: (§1)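 A 48 hr incubation preceded viability reading by CellTiter-Glo, with 15 min room-temperature development. Dose series had 11 points; normalization used DMSO and empty wells; AUC was computed and mean-centered per line as Z-AUC.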

[6] = BET inhibitor-based combinations targeting novel dependencies in MECOM-rearranged (r) AML: OCI-AML3 cell line (AID 2202232); details: Potency: OCI-AML3 viability; note: nearly all actives have a fitted effect of over 35% in size; note: potency is the fitted concentration of half-maximal effect
Summary of the method: as §1

[7] = BET inhibitor-based combinations targeting novel dependencies in MECOM-rearranged (r) AML: MV-4-11 cell line (AID 2202233); note: nearly all actives have a fitted effect of over 45% in size; note: potency is the fitted concentration of half-maximal effect
Summary of the method: (§2)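 Each compound is tested in an 11-point concentration series against 500 seeded cells/well for 48 hr. The luminescent viability signal is normalized to DMSO and blank wells, then reduced to AUC and a cell-line-centred Z-AUC.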

[8] = BET inhibitor-based combinations targeting novel dependencies in MECOM-rearranged (r) AML: HNT-34 cell line (AID 2202234); note: nearly all actives have a fitted effect of over 35% in size; note: potency is the fitted concentration of half-maximal effect
Summary of the method: as §2

[9] = BET inhibitor-based combinations targeting novel dependencies in MECOM-rearranged (r) AML: UCSD-AML1 cell line (AID 2202235); note: nearly all actives have a fitted effect of over 40% in size; note: potency is the fitted concentration of half-maximal effect
Summary of the method: as §2

[10] = BET inhibitor-based combinations targeting novel dependencies in MECOM-rearranged (r) AML: AML-191 cell line (AID 2202236; note: nearly all actives have a fitted effect of over 35% in size; note: potency is the fitted concentration of half-maximal effect)
Summary of the method: as §1

[11] = BET inhibitor-based combinations targeting novel dependencies in MECOM-rearranged (r) AML: AML-194 cell line (AID 2202237; note: nearly all actives have a fitted effect of over 40% in size; note: potency is the fitted concentration of half-maximal effect)
Summary of the method: as §1

C[C@@]1(c2cc(-c3cncnc3)c(F)cc2F)CCSC(N)=N1
inactive: activation [1] 19.2% and -1.91% | Potency [2] | Potency [3] | Potency [4] | viability [5] 111% | Potency [6] | Potency [7] | Potency [8] | Potency [9] | Potency [10] | Potency [11]

CCOCc1nc2c(N)nc3ccccc3c2n1CC(C)(C)O
inactive: activation [1] 4.77% | Potency [2] | Potency [3] | Potency [4] | viability [5] 108% | Potency [6] | Potency [7] | Potency [8] | Potency [9] | Potency [10] | Potency [11]

CC(C)(OCc1nn(Cc2ccccc2)c2ccccc12)C(=O)O
inactive: activation [1] -10.7% and 1.91% | Potency [2] | Potency [3] | Potency [4] | viability [5] 104% | Potency [6] | Potency [7] | Potency [8] | Potency [9] | Potency [10] | Potency [11]

NC(=O)Nc1cc(-c2cccc(F)c2)sc1C(=O)N[C@H]1CCCNC1
inactive: Potency [2] | Potency [3] | Potency [4]
active: Potency [1] 8.49 µM | Potency [5] 0.934 µM | Potency [6] 0.468 µM | Potency [7] 0.0021 µM | Potency [8] 0.468 µM | Potency [9] 0.296 µM | Potency [10] 0.332 µM | Potency [11] 0.372 µM

O=C(O)CCn1c2c(c3ccccc31)C[C@H](NS(=O)(=O)c1ccc(F)cc1)CC2
inactive: activation [1] 0.565% and -1.83% and 6.68% | Potency [2] | Potency [3] | Potency [4] | viability [5] 105% | Potency [6] | Potency [7] | Potency [8] | Potency [9] | Potency [10] | Potency [11]

COc1cc2c(cc1-c1c(C)noc1C)ncc1[nH]c(=O)n([C@H](C)c3ccccn3)c12
active: Potency [5] 1.32 µM | Potency [6] 0.468 µM | Potency [7] 0.417 µM
inactive: activation [1] 5.5% and 9.55% and -13.4% | Potency [2] | Potency [3] | Potency [4]

Cc1nc(Nc2n[nH]c3c2CN(C(=O)N[C@H](CN(C)C)c2ccccc2)C3(C)C)c2sccc2n1
inactive: Potency [2] | Potency [3] | Potency [4]
active: Potency [1] 10.7 µM | Potency [5] 1.48 µM | Potency [6] 0.468 µM | Potency [7] 0.0235 µM | Potency [8] 1.18 µM | Potency [9] 0.148 µM | Potency [10] 1.18 µM | Potency [11] 1.66 µM

c1cc(Nc2cc(C3CC3)[nH]n2)nc(Nc2ccc3nc[nH]c3c2)n1
inactive: Potency [2] | Potency [3] | Potency [4]
active: Potency [1] 0.849 µM | Potency [5] 0.662 µM | Potency [6] 0.263 µM | Potency [7] 0.0525 µM | Potency [8] 0.263 µM | Potency [9] 0.332 µM | Potency [11] 0.372 µM

CC(C)CNc1ccnc(NCc2csc(-c3ccccc3)n2)n1
active: Potency [5] 11.8 µM | Potency [6] 8.33 µM | Potency [7] 8.33 µM | Potency [8] 5.9 µM | Potency [9] 5.25 µM | Potency [10] 16.6 µM | Potency [11] 16.6 µM
inactive: activation [1] 18.4% and 19.6% | Potency [2] | Potency [3] | Potency [4]

CCC(C)(Oc1ccc(C2(c3ccc(OC(C)(CC)C(=O)O)cc3)CCCCC2)cc1)C(=O)O (stereo unspecified)
inactive: activation [1] -25.7% and 13.4% | Potency [2] | Potency [3] | Potency [4] | viability [5] 114% | Potency [6] | Potency [7] | Potency [8] | Potency [9] | Potency [11]

C#CC[C@H](c1nc2cc(Cl)ccc2c(=O)n1Nc1ccccc1)N(CCCN)C(=O)c1cccc(Cl)c1F
inactive: Potency [2] | Potency [3] | Potency [4]
active: Potency [1] 4.78 µM | Potency [5] 10.5 µM | Potency [6] 0.59 µM | Potency [7] 1.05 µM | Potency [8] 0.372 µM | Potency [9] 1.05 µM | Potency [10] 3.32 µM | Potency [11] 3.32 µM

CN(C)C1CCN(C(=O)c2ccc(NC(=O)Nc3nc(N4CCOCC4)nc(N4CCOCC4)n3)cc2)CC1
active: Potency [5] 5.25 µM | Potency [6] 0.132 µM | Potency [7] 0.105 µM | Potency [8] 0.105 µM | Potency [9] 0.296 µM | Potency [11] 0.59 µM
inactive: activation [1] -12.1% | Potency [2] | Potency [3] | Potency [4]

COc1cc(CCc2cc(NC(=O)c3ccc(N4C[C@@H](C)N[C@@H](C)C4)cc3)n[nH]2)cc(OC)c1
active: Potency [5] 20.9 µM | Potency [6] 18.6 µM | Potency [7] 2.09 µM | Potency [8] 7.42 µM | Potency [9] 7.42 µM | Potency [10] 16.6 µM | Potency [11] 14.8 µM
inactive: activation [1] 1.33% and -3.34% | Potency [2] | Potency [3] | Potency [4]
